In the library only some 10% were active in any assay of this set; here they are far more common.
hNpr1 antagonist: human Npr1 receptor antagonism | P16066 | HEK293 hNpr1 GloSensor cGMP, ANP-stimulated luminescence | Potency, µM (doses to about 46.3 µM), inactives show at the highest dose activity change, negative = inhibition, actives largely listed as inhibitors | actives 1.6% (n = 76,000); calls by dose curve; also: % is scaled to controls: 0 for no effect and ±100 for the full control effect; nearly all actives have a fitted effect of over 60% in size
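Compound pre-incubated 30 min at room temperature on GloSensor-loaded HEK293 cells stably carrying hNpr1 and the pGS-40F cGMP biosensor. Stimulation uses hNppA at 0.1 nM final; luminescence is taken at baseline and 20 min post-agonist.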
GPT2 inhibitor: GPT2 alanine aminotransferase inhibition; Potency, µM (titrated, usually from 57.7 µM), inactives show at the highest dose activity change, negative = inhibition, hits mostly inhibitors; actives 0.25% (n = 100,000); Recombinant GPT2, coupled pyruvate oxidase/HRP Amplex Red fluorescence; Q8TD30; AID 1671188; also: % is scaled to controls: 0 for no effect and ±100 for the full control effect; nearly all actives have a fitted effect of over 60% in size
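Recombinant GPT2 (10ng/uL) with 250uM a-KG and 2mM L-alanine, 30 min at room temperature, in HEPES pH 7.5 buffer. Pyruvate detected by pyruvate oxidase/HRP/Amplex Red fluorescence after 30 min in the dark; AOA (50uM) as positive control.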
NIH3T3 tox: NIH 3T3 cell cytotoxicity; NIH 3T3 viability, CellTiter-Glo ATP luminescence, 48-72 h; Potency, µM (highest dose often 96.7 µM), inactives show top-dose activity change, negative = cytotoxicity, usual class: inhibitors; actives 4.3% (n = 94,000); also: % is scaled to controls: 0 for no effect and ±100 for the full control effect; nearly all actives have a fitted effect of over 55% in size
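Cytotoxicity is measured as loss of cellular ATP: NIH 3T3 cells (400/well) are exposed to compound for 48 or 72 hr at 37 °C, then CellTiter-Glo luminescence is imaged after 10 min at room temperature.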
Luciferase inh: inhibitors of firefly (Photinus pyralis) luciferase | P08659 | purified P. pyralis luciferase, luminescence, biochemical | Potency, µM (titrated, usually from 115 µM), hits mostly inhibitors | actives 2.5% (n = 76,000); also: % is scaled to controls: 0 for no effect and ±100 for the full control effect; nearly all actives have a fitted effect of over 65% in size
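Inhibitors were tested against purified firefly luciferase in a biochemical, low-substrate format (both substrates at 10uM) and luminescence measured with a CCD imager.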
HEK293 tox: kills HEK 293 cells; AID 1345083; Potency, µM (top dose mostly 115 µM), for the others: top-dose activity change, negative = cytotoxicity, hits mostly inhibitors; actives 6.6% (n = 94,000); HEK 293 viability, ATP luminescence (CellTiter-Glo), 48-72 h; also: % is scaled to controls: 0 for no effect and ±100 for the full control effect; nearly all actives have a fitted effect of over 60% in size
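250 HEK 293 cells/well; compound by pintool; incubated 48 or 72 hr at 37 degree Celsius; CellTiter-Glo added, 10 min RT, luminescence imaged.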
Npr1 antag conf: confirmation of human Npr1 natriuretic peptide receptor antagonists; shares compounds with hNpr1 antagonist; HEK293 hNpr1 cGMP GloSensor luminescence, ANP-stimulated; Potency, µM (doses to about 57.6 µM), without a hit: at the top dose activity change, negative = inhibition, most hits filed as inhibitors; actives 76% (n = 1,400); calls by dose curve; also: nearly all actives have a fitted effect of over 70% in size
NPR2 antag: antagonizes human Npr2, subtype selectivity check; AID 1347046; actives 67% (n = 1,400); Potency, µM (highest dose often 57.6 µM), inactives show top-dose activity change, negative = inhibition, actives largely listed as inhibitors; HEK293 hNpr2 GloSensor cGMP luminescence, CNP-stimulated; shares compounds with hNpr1 antagonist; calls by dose curve; also: nearly all actives have a fitted effect of over 70% in size
Target sequence (P20594 whole entry, looked up): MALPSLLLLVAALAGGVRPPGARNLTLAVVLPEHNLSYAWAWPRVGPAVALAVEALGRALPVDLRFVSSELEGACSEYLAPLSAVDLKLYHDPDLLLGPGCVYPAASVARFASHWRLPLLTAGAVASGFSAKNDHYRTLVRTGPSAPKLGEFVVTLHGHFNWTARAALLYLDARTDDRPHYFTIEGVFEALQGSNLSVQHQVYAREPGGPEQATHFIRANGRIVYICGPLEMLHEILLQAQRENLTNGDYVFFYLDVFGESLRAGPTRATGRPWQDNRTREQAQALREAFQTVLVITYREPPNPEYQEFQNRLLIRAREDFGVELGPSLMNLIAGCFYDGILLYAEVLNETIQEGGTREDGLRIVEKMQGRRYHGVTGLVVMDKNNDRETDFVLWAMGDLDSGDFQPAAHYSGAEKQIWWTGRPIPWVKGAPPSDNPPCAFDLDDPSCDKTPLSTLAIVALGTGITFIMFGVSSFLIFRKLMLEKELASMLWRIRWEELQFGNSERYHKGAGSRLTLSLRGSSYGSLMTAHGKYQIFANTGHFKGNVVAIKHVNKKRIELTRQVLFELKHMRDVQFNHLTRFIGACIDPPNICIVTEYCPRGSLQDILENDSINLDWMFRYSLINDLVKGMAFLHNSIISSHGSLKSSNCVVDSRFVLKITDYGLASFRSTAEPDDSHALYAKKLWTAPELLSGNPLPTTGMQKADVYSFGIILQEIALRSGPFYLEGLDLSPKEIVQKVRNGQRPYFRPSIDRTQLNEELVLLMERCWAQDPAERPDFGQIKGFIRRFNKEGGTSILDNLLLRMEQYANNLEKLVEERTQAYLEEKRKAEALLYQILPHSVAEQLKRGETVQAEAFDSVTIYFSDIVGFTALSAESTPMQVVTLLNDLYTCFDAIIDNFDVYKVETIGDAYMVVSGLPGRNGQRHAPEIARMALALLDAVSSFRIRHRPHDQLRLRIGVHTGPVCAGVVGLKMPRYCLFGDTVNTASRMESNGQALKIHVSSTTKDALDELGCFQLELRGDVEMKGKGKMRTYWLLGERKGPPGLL
FLuc inh counter: counter-screen for Npr1 antagonists: firefly luciferase inhibitors | shares compounds with hNpr1 antagonist | purified FLuc enzyme, luminescence, Km substrate | Potency, µM (top dose mostly 57.6 µM), without a hit: at the highest dose activity change, negative = inhibition, hits mostly inhibitors | actives 0.7% (n = 1,400) | AID 1347047; also: 0% is about no effect
GloSensor ctrl: reduces cGMP signal in GloSensor control cells | actives 69% (n = 1,400) | HEK293 GloSensor cGMP, SNP-stimulated, luminescence | shares compounds with hNpr1 antagonist | Potency, µM (doses to about 57.6 µM), for inactives: top-dose activity change, negative = inhibition, actives largely listed as inhibitors; calls by dose curve; also: % is scaled to controls: 0 for no effect and ±100 for the full control effect; nearly all actives have a fitted effect of over 70% in size
The depositor's hits bear a star; i = inactive; ? = inconclusive; · = no result shown; [ ] = remark or other dose. Unless noted, calls follow the shape of the dose curve; as a rule, active = well fitted curve in the direction sought with a large enough effect; inconclusive = small, poorly fitted or top-dose-only effect, or another doubt; inactive = no such curve, though single readings can be large; an effect the other way counts as inactive or inconclusive. Potency is read from the fitted curve at half-maximal effect.

SMILES | hNpr1 antagonist | GPT2 inhibitor | NIH3T3 tox | Luciferase inh | HEK293 tox | Npr1 antag conf | NPR2 antag | FLuc inh counter | GloSensor ctrl
COc1cc(NC(=O)Cn2c(N3CCC(C)CC3)nc(C)cc2=O)cc(OC)c1 | 6.31µM* | -11.4% | ? | i | ? | 9.68µM* | 12.2µM* | 2.6% | 6.85µM*
O=C(OCc1ccccc1)N1CCC2(CC1)C(=O)NN=C2c1cccnc1 | ? | i | ? | i | ? | 19.3µM* | 21.7µM* | 0.7% | 17.2µM*
CCn1ncc(N2CCCC(CC(=O)NCc3ccccc3)C2)cc1=O (configuration not stated) | -1.5% | i | -15.3% | i | ? | · | · | · | ·
O=C(Cc1c[nH]c2ncc(-c3ccc(F)c(Cl)c3)cc12)NCc1cccnc1 | 22.4µM* | 1.0%[88.5 µM] | ? | i | ? | 39.6µM* | 31.4µM* | -3.1%[86.2 µM] | 28µM*
Fc1ccc(-c2cnc([C@@H]3COCCN3Cc3c[nH]c4ccccc34)[nH]2)c(F)c1 | 25.1µM* | -24.0%[88.5 µM] | ? | i | 79.4µM* | 35.3µM* | 44.4µM* | -6.3%[86.2 µM] | 39.6µM*
Cc1noc(C)c1[S+](=O)([O-])N1CCCC(c2nn(-c3ccccn3)c(=O)[nH]2)C1 (configuration not stated) | · | i | -13.1% | · | 3.3% | · | · | · | ·
Cn1ncc2c(C(=O)NCc3ccccn3)cc(-c3ccc(F)cc3)nc21 | · | ? | -19.3% | · | ? | · | · | · | ·
O=C(Nc1ccc(Oc2ccccc2)cc1)O[C@@H]1CO[C@H]2[C@@H]1OC[C@@H]2NC(=S)Nc1cccc2ccccc12 | 10µM* | i | ? | i | ? | 5.44µM* | 6.85µM* | -11.8% | 6.11µM*
CNC(=O)[C@H]1C[C@]2(CCCCN(CCO)C2=O)N(C(=O)NCc2ccccc2)[C@H]1c1ccccc1 | · | · | ? | · | -11.1% | · | · | · | ·
COc1ccc(C(=O)N2CCCN(c3cc(-c4ccc(F)cc4)[nH]n3)CC2)c(C)c1 | 5.62µM* | ? | ? | i | ? | 10.9µM* | 12.2µM* | -0.1% | 6.85µM*
CCN(CC)C(=O)C[C@@H]1c2nc(NC(=O)C3CCC3)sc2C[C@@H]2[C@](C)(CO)[C@H](O)CC[C@]21C | -1.3% | ? | ? | i | -24.4% | · | · | · | ·
O=C(c1ccc2[nH]ccc2c1)N1CCCN(c2cc(-c3ccc(Br)cc3)[nH]n2)CC1 | 4.47µM* | ? | 31.6µM* | i | 22.4µM* | 24.3µM* | 24.3µM* | -12.8% | 19.3µM*
CCC1Oc2ccc(NC(=O)COc3ccccc3)cc2CN(Cc2ccc(OC)cc2)C1=O (configuration not stated) | -7.3% | i | ? | i | ? | · | · | · | ·
Cc1nn2c(c1-c1ccccc1C(C)C)N(Cc1cccc(C(=O)O)c1)CCC2 | ? | 0.0%[88.5 µM] | 44.7µM* | i | 56.2µM* | ? | -22.4%[86.2 µM] | -2.3%[86.2 µM] | -23.2%[86.2 µM]
COc1ccc(C(=O)Nc2ccc(-c3noc([C@@H]4CCCN4Cc4ccc(F)c(F)c4)n3)cn2)cc1 | 10µM* | -7.3% | ? | i | ? | 7.69µM* | 9.68µM* | -16.0% | 8.62µM*
NC(=O)[C@H]1C[C@@H](O)[C@H](O)[C@H]2[C@@H]1SC(=Nc1ccccc1)N2CC1CCCCC1 | -0.7%[70.6 µM] | -4.8%[88.5 µM] | -4.4%[174 µM] | i | -1.9%[172 µM] | · | · | · | ·
O=C(NCc1ccc(C(F)(F)F)cc1)c1nc2cccnc2n(CCc2ccccc2)c1=O | · | 3.8% | ? | · | ? | · | · | · | ·
O=C(c1ccc(F)cc1)N1CCCC(C(=O)N2CCC(N3Cc4cccn4C3=O)CC2)C1 (configuration not stated) | · | i | -27.3% | · | -17.7% | · | · | · | ·
COc1ccc(CN2C[C@H]3CN(Cc4ccc([N+](=O)[O-])cc4)CCN3C2=O)cc1 | 22.4µM* | -1.5%[88.5 µM] | ? | i | ? | 15.7µM* | 17.7µM* | -0.3%[86.2 µM] | 15.7µM*
C#CCN(C)Cc1nc(C2(O)CCN(CC3CCCCC3)CC2)cs1 | 3.0%[70.6 µM] | -8.9%[88.5 µM] | -3.2%[174 µM] | i | -7.7%[172 µM] | · | · | · | ·
COc1cccc(C(=O)N2CCC(c3nn(-c4ccccn4)c(=O)[nH]3)CC2)c1 | · | i | -7.2% | · | i | · | · | · | ·
CCCc1nc(NCc2nc(Cc3cccs3)no2)c2cnn(C)c2n1 | 12.6µM* | 0.6% | ? | i | 44.7µM* | 21.7µM* | 21.7µM* | 5.3% | 21.7µM*
COc1ccc2ccc(OCc3nc(C(=O)N4CCNC(=O)C4C)co3)cc2c1 (configuration not stated) | 11.2µM* | ? | ? | i | ? | 24.3µM* | 21.7µM* | -5.1% | 21.7µM*
CCc1ccc(C(=O)N2CCC(Cc3nc(-c4cccc(OC)c4)no3)CC2)cc1 | 3.98µM* | i | 39.8µM* | i | 22.4µM* | 9.68µM* | 13.7µM* | 1.8% | 12.2µM*
COc1cccc(C(=O)N2CCC(Cc3noc(-c4ccccc4)n3)C2)c1 (configuration not stated) | · | -2.2% | ? | · | ? | · | · | · | ·
SMILES | hNpr1 antagonist | GPT2 inhibitor | NIH3T3 tox | Luciferase inh | HEK293 tox | Npr1 antag conf | NPR2 antag | FLuc inh counter | GloSensor ctrl
CN(Cc1cnn(C)c1)Cc1ccccc1OCC(O)CN1CCCCC1 (configuration not stated) | -1.2% | i | -25.6% | i | -30.0% | · | · | · | ·
COc1ccc(C(=O)N2CCCN(c3cc(-c4ccc(Cl)cc4)[nH]n3)CC2)cc1F | ? | ? | 25.1µM* | i | ? | 24.3µM* | 21.7µM* | 2.8% | 24.3µM*
COc1ccccc1-c1ncc(CNc2cc(C3CC(O)C3)ncn2)s1 (configuration not stated) | 7.08µM* | 4.2% | -64.2% | i | 31.6µM* | 8.62µM* | 12.2µM* | -27.1% | 6.85µM*
O=C(N1CCC(c2nc(-c3ccccc3)no2)C1)C1(c2ccccc2)CC1 (configuration not stated) | ? | 0.5% | ? | i | ? | · | · | · | ·
CCCc1ccc(S(=O)(=O)N2C[C@@H]3C(=O)N(C(CC)c4cccs4)C(=O)[C@@H]3C2)cc1 (some centres not stated) | -24.8% | i | -25.3% | i | ? | · | · | · | ·
Cc1ccccc1Oc1c(CCC(=O)NCC2CC2)c(C)nn1-c1ccc(F)cc1 | ? | i | 25.1µM* | i | ? | ? | ? | 2.8% | ?

Compound activity from PubChem BioAssay.
